Data reported in the supplement of paper PMC12645437, “Orthogonal IMiD-Degron Pairs Induce Selective Protein Degradation in Cells” (ACS Chemical Biology, 2025).
Over roughly 8,300 sequences, “log2 fold change of degron read counts, EGFP-low vs EGFP+ sorted cells (limma voom), compound-induced degradation” has its median near -1.1; the highest 2% begin near 3.2. Only a selection was taken, and the highest values are over-represented in it overall.

T1: CRBN, Q96SW2
T1 chain: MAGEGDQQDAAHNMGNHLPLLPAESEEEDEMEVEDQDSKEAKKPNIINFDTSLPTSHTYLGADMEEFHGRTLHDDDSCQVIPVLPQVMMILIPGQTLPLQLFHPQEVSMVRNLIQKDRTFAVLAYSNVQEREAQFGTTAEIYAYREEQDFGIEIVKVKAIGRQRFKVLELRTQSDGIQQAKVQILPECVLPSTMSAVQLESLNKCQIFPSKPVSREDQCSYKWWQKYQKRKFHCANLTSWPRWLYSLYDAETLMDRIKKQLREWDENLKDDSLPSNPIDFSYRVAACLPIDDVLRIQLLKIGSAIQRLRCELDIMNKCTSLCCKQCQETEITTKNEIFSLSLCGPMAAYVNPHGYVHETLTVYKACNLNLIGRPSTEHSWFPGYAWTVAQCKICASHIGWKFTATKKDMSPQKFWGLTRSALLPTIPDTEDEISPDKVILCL


Target: T1, CRBN, Q96SW2
Assay: log2 fold change of degron read counts, EGFP-low vs EGFP+ sorted cells (limma voom), compound-induced degradation; higher = more compound-induced degradation of the degron-EGFP fusion; degrons are variants of IKZF1/3 zinc finger 2; compound dose not given here
Details: Jurkat, 18 h
[1] = compound: compound 19 (5-tert-butyl-thalidomide)
[2] = compound: compound 22 (5-morpholino-thalidomide)
[3] = compound: compound 33 (diphenyl IMiD analogue)
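Note: pooled lentiviral library of zinc finger degron-EGFP fusions in mCherry-positive Jurkat cells, FACS-sorted after compound exposure, with degron abundance counted by next-generation sequencing.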

Sequence | log2 fold change of degron read counts [1] | log2 fold change of degron read counts [2] | log2 fold change of degron read counts [3] | log2 fold change of degron read counts (compound: thalidomide)
FHCNICGAHFTQKGNLLRHIKL [46F_47H_49N_50I_52G_53A_54H_55F_67L_, Q9UKT9] | 0.23 | -0.286 | -0.308 | -1.49
FGCPICGHQFTQKGNLLRHIKL [46F_47G_49P_50I_52G_53H_54Q_55F_67L_, Q9UKT9] | -1.23 | -2.85 | -2.17 | -2.38
FVCEVCGAWFTQKGNLLRHIKL [46F_47V_49E_50V_52G_53A_54W_55F_67L_, Q9UKT9] | -1.7 | -0.89 | 0.622 | 0.0931
FLCDQCGAMFTQKGNLLRHIKL [46F_47L_49D_50Q_52G_53A_54M_55F_67L_, Q9UKT9] | -3.11 | -2.68 | -1.79 | -2.7
FICNQCGRAFTQKGNLLRHIKL [46F_47I_49N_50Q_52G_53R_54A_55F_67L_, Q9UKT9] | -2.99 | -3.18 | -3.02 | -2.57
FGCNQCGAHFTQKGNLLRHIKL [46F_47G_49N_50Q_52G_53A_54H_55F_67L_, Q9UKT9] | -2.35 | -2.82 | -1.79 | -2.17
FRCEICGHQFTQKGNLLRHIKL [46F_47R_49E_50I_52G_53H_54Q_55F_67L_, Q9UKT9] | -3.28 | -3.74 | -2.48 | -2.14
FQCDVCGACFTQKGNLLRHIKL [46F_47Q_49D_50V_52G_53A_54C_55F_67L_, Q9UKT9] | -1.14 | 1.47 | 0.493 | 3.01
